# Results reported in publication PMC4336329 (PLoS ONE, 2015).
# Out of some 310,000 compounds screened, about 14,000 (4.5%) showed an effect of 50% or more. The effect is printed as a negative number. The sample as a whole holds a higher share of strong results than the screen did.
# Target: human ether-à-go-go-related gene (hERG) potassium channel (human, UniProt Q12809)
# Assay: primary screen, population patch clamp on CHO cells stably expressing hERG; higher = less effect of the substance
# 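Note: peak tail current of the secondary pulse compared with the same well before compound.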
# Chain of human ether-à-go-go-related gene (hERG) potassium channel (Q12809 whole entry, looked up): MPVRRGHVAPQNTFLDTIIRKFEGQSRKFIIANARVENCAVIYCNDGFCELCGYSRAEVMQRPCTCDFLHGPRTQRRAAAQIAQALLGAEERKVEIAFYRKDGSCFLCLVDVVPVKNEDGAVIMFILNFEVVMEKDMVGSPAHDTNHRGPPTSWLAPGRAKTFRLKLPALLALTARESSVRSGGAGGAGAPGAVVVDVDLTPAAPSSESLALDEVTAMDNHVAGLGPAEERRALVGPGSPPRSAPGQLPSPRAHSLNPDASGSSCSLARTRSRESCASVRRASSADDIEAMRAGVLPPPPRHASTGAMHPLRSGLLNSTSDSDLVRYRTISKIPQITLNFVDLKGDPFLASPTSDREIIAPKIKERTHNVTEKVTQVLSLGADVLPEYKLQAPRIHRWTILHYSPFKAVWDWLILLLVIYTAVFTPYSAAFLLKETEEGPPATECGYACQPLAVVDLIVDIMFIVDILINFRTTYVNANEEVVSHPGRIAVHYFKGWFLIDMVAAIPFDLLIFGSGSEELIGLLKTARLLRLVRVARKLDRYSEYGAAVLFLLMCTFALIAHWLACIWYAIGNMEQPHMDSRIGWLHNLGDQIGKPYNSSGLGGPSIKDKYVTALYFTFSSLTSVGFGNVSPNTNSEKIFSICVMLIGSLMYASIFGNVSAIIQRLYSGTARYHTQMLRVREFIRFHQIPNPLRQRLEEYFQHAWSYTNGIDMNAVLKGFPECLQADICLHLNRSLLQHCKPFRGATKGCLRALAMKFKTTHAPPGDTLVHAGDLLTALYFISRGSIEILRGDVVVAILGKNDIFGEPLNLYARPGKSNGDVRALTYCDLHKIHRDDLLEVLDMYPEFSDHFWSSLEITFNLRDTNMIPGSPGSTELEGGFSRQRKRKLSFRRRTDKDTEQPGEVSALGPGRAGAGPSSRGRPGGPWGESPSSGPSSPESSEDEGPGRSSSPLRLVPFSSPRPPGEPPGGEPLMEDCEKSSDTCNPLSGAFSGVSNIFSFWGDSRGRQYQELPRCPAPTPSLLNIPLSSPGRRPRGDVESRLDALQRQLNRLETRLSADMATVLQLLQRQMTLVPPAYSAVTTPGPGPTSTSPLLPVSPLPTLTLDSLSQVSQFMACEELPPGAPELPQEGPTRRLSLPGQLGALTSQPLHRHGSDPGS
row,SMILES,"hERG current change (%, negative = inhibition) at 10uM [%]"
1,Cc1ccc2[nH]c3c(c2c1)CN(C)CC3.Cl,-5.01
2,CCOC(=O)C(C)Sc1nc2c(c(=O)[nH]c(=O)n2C)n1C/C=C(/C)Cl (stereo not drawn),-72.8
3,O=C(NNC(=O)c1ccc(Cl)cc1Cl)c1ccncc1,17
4,Cc1ccc(C2CN(c3ccccc3)CC2C(=O)c2ccc(F)cc2)cc1 (stereo not drawn),-17
5,CC(NC(=O)C1CCN(C(=O)[C@@H]2Cc3ccccc3CN2)CC1)c1ccccc1 (stereo partly drawn),-25.7
6,CSc1sc(C)cc1/C=N/O,6.46
7,O=C(c1cccc(Cl)c1)N1CCC(C(=O)N2CCN(Cc3ccccc3)CC2)CC1,-56.2
8,COC(=O)CCCn1nc(NC(=O)COc2ccc(F)cc2)cc1C,-5.47
9,CCOc1ccc(OCC)c(NC(=O)C2CCCN(S(=O)(=O)c3c(C)n[nH]c3C)C2)c1 (stereo not drawn),8.8
10,O=C(NCc1n[nH]c(=O)c2ccccc12)C1CC(=O)N(c2ccccc2)C1 (stereo not drawn),-1.81
11,COc1ccc(CN2CCNCC2)cc1.Cl,21.6
12,CNC(=S)N1CCc2cc(OC)c(OC)cc2C1COc1ccc(F)cc1 (stereo not drawn),-22.6
13,Cc1ccc(S(=O)(=O)NC(C)(C)CN2CCCCC2)cc1,3.77
14,CC(C(=O)NCc1ccccn1)c1ccc([N+](=O)[O-])cc1 (stereo not drawn),-49.5
15,O=C(N/N=C/c1cccc(Br)c1)C1CC(=O)N(c2ccccc2)C1 (stereo not drawn),7.68
16,Cc1nnc(SCC(=O)Nc2ncc(Cl)cc2Cl)n1Cc1ccccc1,-15.6
17,CC(CN1CCC(n2nccc2NC(=O)C2CCCC2)CC1)c1ccccc1 (stereo not drawn),-24
18,CC(C)NC(=O)Cn1c(SCC(=O)c2ccc(F)cc2)nc2ccccc21,6.27
19,N#Cc1ccc(OCc2cccc(S(=O)(=O)N3CCOCC3)c2)cc1,-82.1
20,N#Cc1nc(Cc2cccc3ccccc23)oc1NCCN1CCOCC1,-20.3
21,Cc1ccc(-c2noc(CN(C(=O)CCCN3C(=O)c4ccccc4C3=O)C(C)C)n2)cc1,-39.7

row,SMILES,"hERG current change (%, negative = inhibition) at 10uM [%]"
1,O=[N+]([O-])c1ccc(SCCc2ccccn2)cc1,-44.3
2,CCCCCOc1ccc(Cn2ccnc2)cc1[N+](=O)[O-].Cl,-45.4
3,CN(C)CCCn1c(=O)n(CCc2ccccc2)c(=O)c2c3c(sc21)CCCCC3,-70.4
4,CCOC(=O)c1cnc2c(OC)cccc2c1Nc1ccc2c(c1)OCCO2,-56.3
5,Oc1ccc(N2CCN(c3nc(-c4cccs4)nc4ccccc34)CC2)cc1,16.5
6,Cc1sc2ncnc(NCC(C)(C)N3CCOCC3)c2c1C,-71.7
7,COc1ccc(CN2CCN(Cc3cc(=O)oc4cc(C)ccc34)CC2)c(OC)c1OC,-80.2
8,COc1cc(NC(=O)CN(c2cc(C)cc(C)c2)S(=O)(=O)c2c(C)[nH]c(=O)[nH]c2=O)cc(OC)c1,-27.8
9,CC1(C)CC(=O)C=C(c2ccc(I)cc2)C1,-2.72
10,NC(=O)C1CCN(C(=S)NC2CC3C=CC2C3)CC1 (stereo not drawn),16.2
11,CC(C)c1ccc(NC(=S)N(C)CCc2ccccn2)cc1,-8.91
12,Cc1ccc(NC(=S)NCc2ccccc2Cl)c(C)c1,2.81
13,CCn1c(Cc2c(C)[nH]c3ccccc23)nnc1SCC(N)=O,13.4
14,O=C(NCc1ccc(F)cc1)c1ccc(N2CCOCC2)c([N+](=O)[O-])c1,-39.6
15,Cc1ccsc1CN(C(=O)c1ccc([N+](=O)[O-])cc1)C1CCS(=O)(=O)C1 (stereo not drawn),-60.8
16,CC(Sc1nc(NC(C)(C)C)nc(N(C)C)n1)C(=O)Nc1ccccc1 (stereo not drawn),10.9
17,O=C1c2ccccc2C(=O)N1CCCCN(C(=O)c1cccc([N+](=O)[O-])c1)c1ccc(Cl)cc1,-7.96
18,O=C(O)[C@H](Cc1ccccc1)NC(=O)N1CCOCC1,-7.49
19,COc1ccc(OC)c(CN2CCSCC2)c1,9.69
20,Cc1ccc(C(C#N)c2ccc3c(C(F)(F)F)cc(C(F)(F)F)nc3n2)cc1 (stereo not drawn),11.1
21,O=C(NCCN1CCOCC1)C1CC(=O)N(c2ccc(F)c(Cl)c2)C1 (stereo not drawn),-3.45
